Measured values published in paper PMC11062922 (Nature Chemical Biology, 2023).

Each molecule was assayed on GSK3B. Details: read-out: apparent Kd; compound concentrations:100 nM and 1000 nM (sheet 'Samples'); n = 1.
Design: species or system human, MV4-11 + K-562 + COLO205 + SK-N-BE2 + OVCAR-8
`COc1cccc(C2=C(Nc3cc(Cl)c(O)c(Cl)c3)C(=O)NC2=O)c1` [SB-390767] showed a potency estimated from few doses of 1090 nM. `O=C(Nc1n[nH]c2nc(-c3cccs3)c(Br)cc12)C1CCCC1` [SB-743341] was tested, and the potency estimated from few doses was 1070 nM. `COc1cccc(C2=C(Nc3ccc(Cl)c(C(=O)O)c3)C(=O)NC2=O)c1` [SB-390769] gave a potency estimated from few doses of 644 nM. In the case of `CN(C)CC1CCn2c(c(C3=C(c4cn(C)c5ccccc45)C(=O)NC3=O)c3ccccc32)C1` (centres unmarked) [RO0318830-000], the potency estimated from few doses is reported as 53.4 nM. Molecule `O=C(Nc1n[nH]c2cc(-c3ccco3)ccc12)C1CC1` [SB-737447] has a potency estimated from few doses of 645 nM. `Cn1cc(C2=C(c3c4n(c5ccccc35)CCC(CN)CC4)C(=O)NC2=O)c2ccccc21` (centres unmarked) [RO0319371-000] was tested, and the potency estimated from few doses was 504 nM. `Nc1n[nH]c2nnc(-c3ccccc3)c(-c3ccccc3)c12` [GW554060X] was tested, and the potency estimated from few doses was 833 nM.

Each molecule was assayed on HSP90B1. Details: read-out: apparent Kd; compound concentrations:100 nM and 1000 nM (sheet 'Samples'); n = 1.
Design: species or system human, MV4-11 + K-562 + COLO205 + SK-N-BE2 + OVCAR-8
Molecule `COc1cc(C2=NC(c3ccc(Cl)cc3F)C(C(=O)Nc3ccc4[nH]ncc4c3)=C(C)N2)ccn1.O=C(O)C(F)(F)F` (centres unmarked) [GSK534911A] has a potency estimated from few doses of 1110 nM. For `C[C@@H]1CCCCN1c1cc(-c2ccc3c(N)n[nH]c3c2)nc(N)n1` [GSK2258759A], the potency estimated from few doses was 968 nM. `COC(=O)Nc1nc2cc(Oc3ccc(NC(=O)Nc4cc(C(F)(F)F)ccc4Cl)cc3)ccc2[nH]1.Cl` [GW697465A] was tested, and the potency estimated from few doses was 1220 nM. With `[2H]C([2H])(c1cccc(C(F)(F)F)c1C)n1ccn2c(=O)cc(N3CCOCC3)nc12` [GSK2289044B] the potency estimated from few doses was 112 nM.
